Values without a mark were called inactive. Calls of active or inactive are those of the source.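 The calls were made as follows, unless noted: active = compounds that lower survival of DLD-1 colon cancer cells in the luminescence readout, no cutoff given; inactive = the rest.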
Test: CellTiter-Glo luminescent readout of SW480 viability loss, NPC library primary (AID 1117343;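 active = compounds that lower viability of the colon cancer cells in the luminescence readout, with no numeric limit stated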)
Conditions: CellTiter-Glo luminescence; at 20 µM (top of the series)

| Structure (SMILES) | viability decrease (inhibition) |
| --- | --- |
| CC(C)(C)c1cc(O)ccc1O | 17.3% |
| CCN(CC)C(=O)N[C@@H]1C=C2c3cccc4[nH]cc(c34)C[C@@H]2N(C)C1 | -11.8% |
| COc1cccc(C(=O)CCN[C@@H](C)[C@H](O)c2ccccc2)c1 | 91.6% (active) |
| CC1(C)S[C@@H]2[C@H](N)C(=O)N2[C@@H]1C(=O)O | 6.9% |
| CCCN(CCC)C(=O)Cc1c(-c2ccc(Cl)cc2)nc2ccc(Cl)cn12 | 18% |
| Nc1ccccc1C(=O)O | 11.5% |
| COc1cc(CC#N)cc(OC)c1OC | 15.5% |
| C[C@H]1CNCCc2ccc(Cl)cc21 | 45.3% |
| Nc1ccc(N)cc1 | 84.1% (active) |
| CC(C)(C)NC[C@H](O)c1ccc(O)cc1Cl | 37.1% |
| Clc1ccccc1N1CCNCC1 | 19% |
| CCN(CC)N(O)N=O | -1.2% |
| CCN(CC)Cc1nccn1-c1ccc([N+](=O)[O-])cc1C(=O)c1ccccc1Cl | 39.7% |
| O=c1[nH]c2cc(Cl)ccc2n1C1CCNCC1 | 10.3% |
| Oc1ccccc1-c1ccccc1 | 15.3% |
| O=C(N[C@H]1N=C(c2ccccc2F)c2cccc3c2N(CC3)C1=O)c1cc2ccccc2[nH]1 | 56.9% (active) |
| COP(=S)(OC)SCN1C(=O)c2ccccc2C1=O | 6.9% |
| CC(C)NC(C)C | 2.1% |
| CNC(C)[C@@H](O)c1ccc(O)cc1 (stereo not given in full) | 27.7% |
| CCCOC(=O)c1cncn1C(C)c1ccccc1 (stereo not given) | -24.3% |

| Structure (SMILES) | viability decrease (inhibition) |
| --- | --- |
| C1CN(P2(N3CC3)=NP(N3CC3)(N3CC3)=NP(N3CC3)(N3CC3)=N2)CCO1 (stereo not given) | 17.7% (active) |
| N[C@@H](Cc1ccc(Oc2cc(I)c(O)c(I)c2)c(I)c1)C(=O)O | 36.1% |
| CC[N+]1(CC)CCC(OC(=O)C(O)(c2ccccc2)c2ccccc2)C1 (stereo not given) | -12.8% |
| COc1ccc2c(C(=O)c3ccc(Cl)cc3)c(C)n(CC(=O)O)c2c1 | 22.3% |
| S=C(SSC(=S)N1CCCCC1)N1CCCCC1 | 13.2% |
| C[N+](C)(C)CCOC(=O)C(O)(c1ccccc1)c1ccccc1 | 98.8% (active) |
| CNC(=O)NC(O)C(Cl)(Cl)Cl (stereo not given) | 19.7% |
| C[C@]12C[C@@H]3S[C@H]3C[C@@H]1CC[C@H]1[C@H]3CC[C@@H](O)[C@@]3(C)CC[C@@H]12 | 17.2% |
| O=C(O)c1ccc(=O)[nH]c1 | -13.1% |
| C#CCOC(C(=O)OCCN(C)C)(c1ccccc1)c1ccccc1 | 17.1% |
| CC(=O)C1CCOC1=O (stereo not given) | 1.5% |
| C[C@]12C=CC(=O)C=C1CC[C@@H]1[C@@H]2CC[C@@]2(C)[C@H]1CC[C@]2(C)O | 75.7% (active) |
| CN1CCc2cc(Cl)c(O)cc2[C@H]2c3ccccc3CC[C@@H]21 | 46.5% |
| C[C@]12CC[C@H]3[C@@H](CCC4=CC(=O)CC[C@@]43C)[C@@H]1CC[C@@H]2C(=O)O | -1.3% |
| O=C1OC(c2ccc(O)c(S(=O)(=O)O)c2)(c2ccc(O)c(S(=O)(=O)O)c2)c2c(Br)c(Br)c(Br)c(Br)c21 | 84.5% (active) |
| CN1CCC(O)(c2ccc(F)cc2)C(C(=O)c2ccc(F)cc2)C1 (stereo not given) | 87% (active) |
| CC(=O)O[C@H]1C[C@H](O[C@H]2[C@@H](O)C[C@H](O[C@@H]3[C@@H](O)C[C@H](O[C@H]4CC[C@@]5(C)[C@H](CC[C@@H]6[C@H]5C[C@@H](O)[C@]5(C)[C@@H](C7=CC(=O)OC7)CC[C@]65O)C4)O[C@@H]3C)O[C@@H]2C)O[C@H](C)[C@H]1O[C@@H]1O[C@H](CO)[C@@H](O)[C@H](O)[C@@H]1O | 54.2% (active) |
| CCc1ccc(C2CCNCC2)cc1 | 9% |
| C=CCOC(Cn1ccnc1)c1ccc(Cl)cc1Cl (stereo not given) | 96.7% (active) |
| C1CCC(NC2CCCCC2)CC1 | -22% |

Test: decreased DLD-1 cellular survival, CellTiter-Glo luminescent readout, NPC compound collection, primary HTS (AID 1117346)
Conditions: DLD-1 viability, CellTiter-Glo luminescence; at 20 µM (top of the series)

| Structure (SMILES) | viability decrease (inhibition) |
| --- | --- |
| CC(C)(C)c1cc(O)ccc1O | -12% |
| CCN(CC)C(=O)N[C@@H]1C=C2c3cccc4[nH]cc(c34)C[C@@H]2N(C)C1 | -5.3% |
| COc1cccc(C(=O)CCN[C@@H](C)[C@H](O)c2ccccc2)c1 | 75.9% (active) |
| CC1(C)S[C@@H]2[C@H](N)C(=O)N2[C@@H]1C(=O)O | -4.4% |
| CCCN(CCC)C(=O)Cc1c(-c2ccc(Cl)cc2)nc2ccc(Cl)cn12 | 27.1% |
| Nc1ccccc1C(=O)O | -8.85% |
| COc1cc(CC#N)cc(OC)c1OC | -1.6% |
| C[C@H]1CNCCc2ccc(Cl)cc21 | 0.95% |
| Nc1ccc(N)cc1 | -15.2% |
| CC(C)(C)NC[C@H](O)c1ccc(O)cc1Cl | 8.8% |
| Clc1ccccc1N1CCNCC1 | 2% |
| CCN(CC)N(O)N=O | -7.7% |
| CCN(CC)Cc1nccn1-c1ccc([N+](=O)[O-])cc1C(=O)c1ccccc1Cl | 0% |
| O=c1[nH]c2cc(Cl)ccc2n1C1CCNCC1 | 12.5% |
| Oc1ccccc1-c1ccccc1 | 8.7% |
| O=C(N[C@H]1N=C(c2ccccc2F)c2cccc3c2N(CC3)C1=O)c1cc2ccccc2[nH]1 | 29.7% |
| COP(=S)(OC)SCN1C(=O)c2ccccc2C1=O | 24.4% |
| CC(C)NC(C)C | 0.4% |
| CNC(C)[C@@H](O)c1ccc(O)cc1 (stereo not given in full) | 6% |
| CCCOC(=O)c1cncn1C(C)c1ccccc1 (stereo not given) | 18.7% |

| Structure (SMILES) | viability decrease (inhibition) |
| --- | --- |
| C1CN(P2(N3CC3)=NP(N3CC3)(N3CC3)=NP(N3CC3)(N3CC3)=N2)CCO1 (stereo not given) | 5.5% |
| N[C@@H](Cc1ccc(Oc2cc(I)c(O)c(I)c2)c(I)c1)C(=O)O | -13.1% |
| CC[N+]1(CC)CCC(OC(=O)C(O)(c2ccccc2)c2ccccc2)C1 (stereo not given) | -6.4% |
| COc1ccc2c(C(=O)c3ccc(Cl)cc3)c(C)n(CC(=O)O)c2c1 | -3.8% |
| S=C(SSC(=S)N1CCCCC1)N1CCCCC1 | -3.5% |
| C[N+](C)(C)CCOC(=O)C(O)(c1ccccc1)c1ccccc1 | 102% (active) |
| CNC(=O)NC(O)C(Cl)(Cl)Cl (stereo not given) | -1.55% |
| C[C@]12C[C@@H]3S[C@H]3C[C@@H]1CC[C@H]1[C@H]3CC[C@@H](O)[C@@]3(C)CC[C@@H]12 | -13.3% |
| O=C(O)c1ccc(=O)[nH]c1 | -3.9% |
| C#CCOC(C(=O)OCCN(C)C)(c1ccccc1)c1ccccc1 | -1.8% |
| CC(=O)C1CCOC1=O (stereo not given) | 1.4% |
| C[C@]12C=CC(=O)C=C1CC[C@@H]1[C@@H]2CC[C@@]2(C)[C@H]1CC[C@]2(C)O | 17.9% |
| CN1CCc2cc(Cl)c(O)cc2[C@H]2c3ccccc3CC[C@@H]21 | 21.2% |
| C[C@]12CC[C@H]3[C@@H](CCC4=CC(=O)CC[C@@]43C)[C@@H]1CC[C@@H]2C(=O)O | 2.4% |
| O=C1OC(c2ccc(O)c(S(=O)(=O)O)c2)(c2ccc(O)c(S(=O)(=O)O)c2)c2c(Br)c(Br)c(Br)c(Br)c21 | -56.3% |
| CN1CCC(O)(c2ccc(F)cc2)C(C(=O)c2ccc(F)cc2)C1 (stereo not given) | 72.8% (active) |
| CC(=O)O[C@H]1C[C@H](O[C@H]2[C@@H](O)C[C@H](O[C@@H]3[C@@H](O)C[C@H](O[C@H]4CC[C@@]5(C)[C@H](CC[C@@H]6[C@H]5C[C@@H](O)[C@]5(C)[C@@H](C7=CC(=O)OC7)CC[C@]65O)C4)O[C@@H]3C)O[C@@H]2C)O[C@H](C)[C@H]1O[C@@H]1O[C@H](CO)[C@@H](O)[C@H](O)[C@@H]1O | 55.1% (active) |
| CCc1ccc(C2CCNCC2)cc1 | -8.7% |
| C=CCOC(Cn1ccnc1)c1ccc(Cl)cc1Cl (stereo not given) | 30.1% |
| C1CCC(NC2CCCCC2)CC1 | -4.45% |

— PubChem BioAssay
